ALR H2O2 inh: inhibitors of human sulfhydryl oxidase ALR. purified ALR, DTT oxidation, H2O2 HRP-luminol luminescence. AID 485317. 290,000 tested, 3.8% active. P55789. inhibition, % (no concentration beside the values);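 active = mean replicate inhibition above about 79%, with every replicate also reaching it, limit read from the data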
Target sequence (P55789 whole entry, looked up): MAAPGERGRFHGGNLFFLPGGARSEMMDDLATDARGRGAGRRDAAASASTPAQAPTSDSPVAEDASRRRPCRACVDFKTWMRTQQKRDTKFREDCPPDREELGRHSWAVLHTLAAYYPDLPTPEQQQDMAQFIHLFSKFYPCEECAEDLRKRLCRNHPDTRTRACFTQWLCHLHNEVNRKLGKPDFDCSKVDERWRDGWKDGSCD
Mot1-301 SUMO: SUMOylation pathway inhibition by Mot1-301 growth rescue | S. cerevisiae Mot1-301 growth rescue, ATP luminescence, 38.5C; percent above DMSO median, 100 means doubled | growth rescue, % at 18.8 µM | 320,000 tested, 1% active;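 active = every valid replicate shows activation above 250% relative to neutral control wells; inactive = the rest, any valid replicate at or below 250%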
HIF activator: HIF pathway transcriptional activation. U2OS HRE-luciferase reporter, luminescence; normalized: DMSO 0%, desferrioxamine 100%. activation, % at 7.5 µM (by protocol). 300,000 tested, 0.32% active. AID 1910;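 active = mean activation of at least 10% of the iron chelator positive control signal, with at least half of replicates also reaching 10%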
AI-2 QS modul: Vibrio harveyi AI-2 quorum sensing modulation | 300,000 tested, 0.4% active | Vibrio harveyi JMH597 AI-2 luminescence/OD600 ratio, 9 h; hits give low values; strain lacks LuxN and CqsS sensors; 0 = neutral-control median | AID 2094 | activity change, % at 7.5 µM; in the data active = activity change below about -75%, passing the limit was not always enough;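 note: luminescence divided by OD600 gain over 9 h not by final OD600 alone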
Of the large screens only hits and unclear results are named; the others gave an inactive call. Compounds with a hit are over-represented: about 4.8% of the library has one in this group of screens.

COc1ccccc1NC(=O)CSc1nc2c(sc3ccccc32)c(=O)n1CCN(C)C	ALR H2O2 inh 99
CN(C)CCCn1c(SCC(=O)Nc2nc(-c3cccc(Br)c3)cs2)nc2ccccc2c1=O	ALR H2O2 inh 99
Cc1ccc(SCC(=O)O/N=C(\N)c2ccc([N+](=O)[O-])cc2)cc1	ALR H2O2 inh 98
CC1Cc2nc(SCC(=O)Nc3ccc(F)cc3F)n(C)c(=O)c2S1 (stereo unspecified)	ALR H2O2 inh 99
Cc1ccc(NC(=O)c2nc(S(=O)(=O)Cc3ccccc3)ncc2Cl)cc1	none
CC1CC2=C(C(=O)O1)C(c1ccccc1)Nc1ccccc1N2 (stereo unspecified)	ALR H2O2 inh 98
COC(=O)Cn1ncc(N(C)Cc2ccccc2)c(Cl)c1=O	none
CCc1nc(SCC(=O)c2ccc3c(c2)OCCO3)c2ccccc2n1	none (no result: ALR H2O2 inh)
C[C@H](CO)N1C[C@H](C)[C@@H](CN(C)Cc2ccc(-c3ccccc3)cc2)Oc2c(NC(=O)Nc3ccc4c(c3)OCO4)cccc2C1=O	none (no result: HIF activator, AI-2 QS modul)
Cc1oc(-c2ccccc2)cc1C(=O)Nc1cccc(C(=O)O)c1	ALR H2O2 inh 84
CCCCc1cc(=O)oc2c(CN(C)C)c(O)ccc12	ALR H2O2 inh 94
C[C@H]1c2cccc(O)c2C(O)=C2C(=O)[C@]3(O)C(O)=C(C(N)=O)C(=O)[C@@H](N(C)C)C3[C@@H](O)C21 (stereo partly specified)	AI-2 QS modul -120 (no result: ALR H2O2 inh)
O=[N+]([O-])c1ccc(S(=O)(=O)N2CCN(c3ccc(N4CCOCC4)nn3)CC2)cc1	none
CC(=O)N1CCN(c2ccc(NCc3ccc4c(c3)OCO4)cc2)CC1	none (no result: ALR H2O2 inh)
Cc1ccc(C)c(NC(=O)CN(C)C(=O)c2cc3ccccc3oc2=O)c1	none (no result: HIF activator, AI-2 QS modul)
CC(Sc1nnc(C2CC2)n1C1CC1)C(=O)c1ccc(F)cc1 (stereo unspecified)	none (no result: HIF activator, AI-2 QS modul)
Cc1cccc2cc(C#N)c(NCCCNS(=O)(=O)c3ccc(Cl)cc3)nc12	none
CCOC(=O)CSc1nc2cc(C(=O)OC)ccc2c(=O)n1CCN1CCOCC1	none (no result: ALR H2O2 inh)
COc1ccc(CC(NC(C)=O)C(=O)NC2CCN(C(=O)c3ccncc3)CC2)cc1OC (stereo unspecified)	none (no result: ALR H2O2 inh)
CC(=O)Nc1ccc(S(=O)(=O)Nc2nc(C)nc3sc4c(c23)CCC4)cc1	none (no result: ALR H2O2 inh)
Cc1nc(-c2ccc3c(c2)OCCCO3)cs1	none
O=C(CSc1c2c(nc3ccccc13)CCC2)N1CCCC1	ALR H2O2 inh 98
COc1ccc(-c2[nH]ncc2CNCc2cc(C)n(C)n2)c(F)c1	none
COc1ccc(N2CCN(C(c3ccc4ncccc4c3)c3nnnn3C(C)C)CC2)cc1 (stereo unspecified)	ALR H2O2 inh 76
CC(C)(C)c1ccc2c(c1)N(CC(=O)N1CCCC1)C(=O)CO2	none
NC(=O)C1CCN(C(=O)CSc2nc(O)cc(=O)[nH]2)CC1	none (no result: AI-2 QS modul)
CCn1c(=NC(=O)CS(=O)(=O)c2ccc(C)cc2)sc2cccc(OC)c21	none
Cc1ccc(NNC(N)=S)cc1Cl	ALR H2O2 inh 99
COc1cc(C=NNC(=O)c2ccccc2NS(=O)(=O)c2cccs2)cc(OC)c1O	ALR H2O2 inh 99 (no result: HIF activator, AI-2 QS modul)
O=C1c2ccccc2NC2(CCCCC2)N1c1ccc(O)cc1	ALR H2O2 inh 99
Cc1ccc(Sc2nc(-c3ccccc3)nnc2C(F)(F)F)cc1	ALR H2O2 inh 98
Oc1[nH]c2ccccc2c1C1=NCCCCC1	ALR H2O2 inh 93
Cc1cccc(C)c1NS(=O)(=O)c1ccc(-c2cnc(C3CC3)o2)cc1	none (no result: Mot1-301 SUMO)
COc1ccc(S(=O)(=O)N2CCSC2C)cc1C (stereo unspecified)	none
CCn1c(SCC(=O)Nc2ccc(N3CCOCC3)cc2)nnc1-c1ccc(OC)cc1	none
CCCCCn1c(SCC(=O)CC(=O)OCC)nc2cc(C(=O)N3CCC(C(N)=O)CC3)ccc2c1=O	ALR H2O2 inh 91 (no result: AI-2 QS modul)
Nc1nc(-c2ccc3c(c2)CCCC3)cs1	ALR H2O2 inh 99 (no result: HIF activator, AI-2 QS modul)
COc1cc(CNn2c(C)n[nH]c2=S)cc(Cl)c1OCC(=O)NC(C)(C)C	none (no result: AI-2 QS modul)
CCN(CC)Cc1c(-c2ccccc2)[nH]c2ccc(C)cc2c1=O	ALR H2O2 inh 97
CCCc1nc(SCC(=O)Nc2nc3c(s2)CCCC3)c2ccccc2n1	ALR H2O2 inh 99
Oc1ccc(/C=N/Nc2ccc(Cl)nn2)c(O)c1O	none (no result: ALR H2O2 inh)
C=CCn1c(=O)c2c(nc(-n3nc(C)cc3C)n2C)n(C)c1=O	none
CCOC(=O)N1CCN(C(=O)CSCc2nc(-c3ccccc3F)oc2C)CC1	ALR H2O2 inh 100
Cc1cccc(-n2c(SCC(=O)NCC3CCCO3)nc3ccccc3c2=O)c1C (stereo unspecified)	none (no result: ALR H2O2 inh, HIF activator, AI-2 QS modul)
C=CCNC(=O)C1CC2Cn3c(nc4cc(Cl)c(Cl)cc43)C2N1C (stereo unspecified)	none (no result: ALR H2O2 inh)
O=C(c1ccco1)N1CCN(C(=O)c2ccc(-c3cccc(C(F)(F)F)c3)o2)CC1	none
COc1ccccc1NC(=O)CN1CCN(CC(=O)Nc2ccc3c(c2)OCO3)CC1	none (no result: HIF activator, AI-2 QS modul)
Cc1cc(C)cc(CN2C(=O)NC3(CCCCCC3)C2=O)c1	none
CCOc1ncccc1C(=O)NNC(=O)c1cccc(S(=O)(=O)Nc2ccc(OC)cc2)c1	none
COc1ccc(S(=O)(=O)Nc2ccc(-n3cnnn3)cc2)cc1[N+](=O)[O-]	none (no result: ALR H2O2 inh, HIF activator, AI-2 QS modul)
O=S1(=O)CC2N=C(N(Cc3ccc(F)cc3Cl)c3ccccc3F)SC2C1 (stereo unspecified)	ALR H2O2 inh 98.0 (no result: Mot1-301 SUMO)
CN(C)CCCNc1ncnc2c1cnn2Cc1ccccc1Cl	none (no result: ALR H2O2 inh, Mot1-301 SUMO)
NC(=O)NC1CCCc2c1[nH]c1ccc(Cl)cc21 (stereo unspecified)	ALR H2O2 inh 98
C=CCOc1c(CNc2ccc3[nH]c(=O)[nH]c3c2)cccc1OC	ALR H2O2 inh 99
S=c1[nH]nc(-c2cc3c(s2)-c2ccccc2CC3)o1	ALR H2O2 inh 96.9
CN(C)C(=O)c1c(-c2ccccc2)oc2ccc(O)cc12	ALR H2O2 inh 98
CC(NCC(=O)NC(=O)NC1CCCC1)c1ccc(Cl)cc1Cl (stereo unspecified)	none
Cc1ccc(S(=O)(=O)N(C)C)cc1NC(=O)COC(=O)/C=C/c1ccc(F)cc1	none
CCc1c(C)nc(SCC(=O)Nc2ccc3c(c2)OCCO3)[nH]c1=O	ALR H2O2 inh 99
O=C(C(Cc1ccccc1)NS(=O)(=O)c1cccc2cccnc12)N1CCc2ccccc21 (stereo unspecified)	ALR H2O2 inh 88.0 (no result: HIF activator)
COc1ccc(CN2C(=O)CNC2=S)cc1	none (no result: ALR H2O2 inh)
COc1ccc(/C=N/NC(=O)c2cccc([N+](=O)[O-])c2)cc1O	none
O=C(Oc1ccc(/C=N/NC(=O)c2ccccc2O)cc1)c1ccccc1	none (no result: Mot1-301 SUMO)
COc1cccc(C(=O)NCCC2=CCCCC2)c1OC	none
C=CCOc1ccc(CNCc2cccnc2)cc1OCC	ALR H2O2 inh 94
CCOC(=O)c1sc(N(Cc2ccccc2)C(=O)COC(=O)c2ccc(O)cc2)nc1C	HIF activator 10.0
COc1ccc(NC(=O)COC(=O)CNC(=O)c2cccs2)cc1Cl	none (no result: HIF activator, AI-2 QS modul)
CC(C)[C@H](NC(=O)N1c2ccccc2NC(=O)[C@@H]1C(C)C)C(=O)N[C@@H](C(=O)O)c1ccccc1	Mot1-301 SUMO 910
CCc1ccc(NC(=O)CSc2nnc(CNC(=O)c3c(F)cccc3Cl)o2)cc1	ALR H2O2 inh 99
CC(NC(=O)c1ccccc1F)c1nnc(SCc2nc3ccccc3c(=O)[nH]2)n1C (stereo unspecified)	Mot1-301 SUMO 292
Cn1nccc1C(=O)Oc1ccc(/C=N/NC(=O)c2ccccc2O)cc1	ALR H2O2 inh 93
CCCCn1c(N)c(N(CC(C)C)C(=O)C2CC(=O)N(c3ccc(CC)cc3)C2)c(=O)[nH]c1=O (stereo unspecified)	none
COc1ccc(NC(=O)CN(C)C(=O)CSc2nc3ccccc3s2)cc1	ALR H2O2 inh 98
